An excerpt weighted towards active compounds, which were near 6.2% of everything screened.
ATXN viability – cell viability loss in ATXN counter-screen. S2 cells (HEK-293 line with an ATXN2-luciferase reporter) viability, CellTiter-Fluor protease fluorescence, 24 h. Potency, µM (top dose mostly 56.7 µM), usual class: cytotoxic. 400,000 compounds, 0.49% hits; note: nearly all actives have a fitted effect of over 40% in size
HT1080-NT tox – kills 2HG-producing HT-1080-NT fibrosarcoma cells; HT-1080-NT fibrosarcoma viability, CellTiter-Glo ATP luminescence, 48 h; Potency, µM (doses to about 46.1 µM), usual class: cytotoxic; 360,000 compounds, 1.6% hits;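 note: NT is the 2HG producing partner of a matched IDH1 knockdown line; nearly all actives have a fitted effect of over 55% in size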
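Compounds were tested in concentration-response format on HT-1080-NT cells for 48 hours at 37 degrees C. Cell viability came from CellTiter-Glo luminescence; curves were classified by r2, response magnitude and activity.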
ATXN2 expr inh – ATXN2 expression inhibition. HEK-293 ATXN2-luciferase reporter, luminescence, 24 h. Potency, µM (highest dose often 57 µM), actives largely listed as inhibitors. 360,000 compounds, 0.72% hits; note: nearly all actives have a fitted effect of over 55% in size
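ATXN2-luciferase reporter cells (luciferase flanked by upstream and downstream ATXN2 gene portions) were treated 24 h at 37 °C with compounds at up to 57 uM. SteadyGlo luminescence gave expression; GF-AFC fluorescence gave viability.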
KB-V1 cytotox – kills drug-selected multidrug resistant KB-V1 cells; 400,000 compounds, 3.4% hits; Potency, µM (titrated, usually from 46.1 µM), usual class: cytotoxic; AID 1347076; KB-V1 MDR cells viability, CellTiter-Glo, 72 h; note: nearly all actives have a fitted effect of over 60% in size
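Cytotoxicity toward P-gp-expressing KB-V1 cells was determined as loss of CellTiter-Glo luminescence after 72 h at 37 degrees C. Compounds were tested in quantitative HTS format across a concentration range, with curves fitted to normalized data.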
KB-3-1 cytotox – KB-3-1 parental cell cytotoxicity | KB-3-1 viability, CellTiter-Glo ATP luminescence, 72 h | Potency, µM (series often up to 46.1 µM), actives largely listed as cytotoxic | 400,000 compounds, 1.4% hits | AID 1347075; note: nearly all actives have a fitted effect of over 60% in size
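KB-3-1 parental drug-naive adenocarcinoma cells in DMEM/10% FBS, incubated 72 h at 37 C with pin-transferred compounds across a concentration series. Viability by CellTiter-Glo luminescence; concentration-response curves fitted after normalization.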
HT1080 IDH1KD tx – toxicity to HT-1080 IDH1 knockdown cells (counter line). HT-1080 IDH1 knockdown viability, ATP luminescence, 48 h. Potency, µM (series often up to 46.1 µM), most hits filed as cytotoxic. 360,000 compounds, 2% hits. AID 686971
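% activity derives from luminescence (CellTiter-Glo), normalised to DMSO and no-cell wells. HT-1080-IDH1KD cells, 750/well, had 48 h compound exposure at 37 °C.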
Hits are given with their value. Calls come from the whole dose curve; as a rule, active = well fitted curve in the direction sought with a large enough effect; inconclusive = small, poorly fitted or top-dose-only effect, or another doubt; inactive = no such curve, though single readings can be large; an effect the other way counts as inactive or inconclusive.

For COc1cc(-c2noc(C)c2C#CCO)cc(OC)c1OC the results were ATXN viability inactive, HT1080-NT tox inactive, ATXN2 expr inh inactive, KB-V1 cytotox inconclusive, KB-3-1 cytotox inactive and HT1080 IDH1KD tx inactive.
`Cc1ccc(NC(=O)CCC(=O)NNC(=O)CCc2ccccc2)c(C)c1` gave ATXN viability inactive, HT1080-NT tox inactive, ATXN2 expr inh inactive, KB-V1 cytotox inactive, KB-3-1 cytotox inactive and HT1080 IDH1KD tx inactive.
For CC(=O)Nc1ccc(S(=O)(=O)N2CCN(c3nc(NC4CCCC4)c4ccccc4n3)CC2)cc1 the results were HT1080-NT tox 18.4µM, ATXN2 expr inh inconclusive, KB-V1 cytotox inconclusive, KB-3-1 cytotox inconclusive and HT1080 IDH1KD tx inconclusive.
Screening Cc1nnc(N2CCCC(C(=O)NCc3ccc(OC(C)C)cc3)C2)c2nn(-c3ccccc3)c(C)c12 (centres undefined) returned ATXN viability 16µM, HT1080-NT tox inconclusive, ATXN2 expr inh inconclusive, KB-V1 cytotox inactive, KB-3-1 cytotox inactive and HT1080 IDH1KD tx inconclusive.
c1ccc(CNc2ncnc3sc4c(c23)CCCC4)nc1 was read as HT1080-NT tox inactive, ATXN2 expr inh inactive, KB-V1 cytotox 8.2µM, KB-3-1 cytotox inactive and HT1080 IDH1KD tx inactive.
CCOC(=O)c1c(C)[nH]c(C(=O)COC(=O)COc2ccc(OC)cc2)c1C was read as ATXN viability inactive, HT1080-NT tox inactive, ATXN2 expr inh inactive, KB-V1 cytotox 18µM, KB-3-1 cytotox inactive and HT1080 IDH1KD tx inactive.
Screening Nc1nc(N)c2cc(CNc3ccc(Cl)c(Cl)c3)ccc2n1 returned HT1080-NT tox 1.84µM, KB-V1 cytotox 16.4µM, KB-3-1 cytotox inconclusive and HT1080 IDH1KD tx 3.26µM.
For O=C(NC1(C(F)(F)F)N=C(c2ccccc2)N(Cc2ccccc2)C1=O)c1ccc(F)cc1 (centres undefined) the results were ATXN viability inactive, ATXN2 expr inh inactive, KB-V1 cytotox inactive and KB-3-1 cytotox inactive.
Screening COc1cc(CC(=O)OCC(=O)c2ccc3c(c2)OCCO3)cc(OC)c1OC returned ATXN viability inconclusive, HT1080-NT tox 1.6µM, ATXN2 expr inh inactive, KB-V1 cytotox 0.73µM, KB-3-1 cytotox 1µM and HT1080 IDH1KD tx 1.5µM.
Screening NS(=O)(=O)c1cc(C(=O)NN2C[C@H]3[C@H]4CCC(C4)[C@H]3C2)ccc1Cl returned ATXN viability inactive and ATXN2 expr inh inactive.
Cc1ccc(CNC(=O)Cc2ccc(-n3c(=O)[nH]c4ccsc4c3=O)cc2)cc1 was read as ATXN viability inactive, HT1080-NT tox 3.7µM, ATXN2 expr inh inactive, KB-V1 cytotox inactive, KB-3-1 cytotox 1.3µM and HT1080 IDH1KD tx 4.1µM.
Screening Cc1cc(C)cc(NC(=O)/C(C#N)=C/c2cn(CC(=O)NCc3ccco3)c3ccccc23)c1 returned ATXN viability inactive, HT1080-NT tox 10.3µM, ATXN2 expr inh inconclusive, KB-V1 cytotox inconclusive, KB-3-1 cytotox inconclusive and HT1080 IDH1KD tx 9.2µM.
CCOC(=O)c1cnc2c(cnn2C)c1NCCC(O)C(F)(F)F (centres undefined) was read as ATXN viability inactive, HT1080-NT tox inactive, ATXN2 expr inh inactive, KB-V1 cytotox 6.5µM, KB-3-1 cytotox inactive and HT1080 IDH1KD tx inactive.
For O=C(NCCc1c[nH]c2ccccc12)C1CCC(Cn2c(=S)[nH]c3ccccc3c2=O)CC1 (centres undefined) the results were ATXN viability inactive, HT1080-NT tox inactive, ATXN2 expr inh inactive, KB-V1 cytotox 15µM, KB-3-1 cytotox inconclusive and HT1080 IDH1KD tx inconclusive.
For O=S(=O)(c1cccs1)N1CCN(c2nc(-c3cccs3)nc3ccccc23)CC1 the results were HT1080-NT tox inactive and HT1080 IDH1KD tx inactive.
Cn1c(=O)c2cc(NC(=O)Nc3cccnc3)ccc2n1-c1ccc(C(C)(C)C)cc1 was read as ATXN viability inconclusive, HT1080-NT tox 21µM, ATXN2 expr inh inconclusive, KB-V1 cytotox inactive, KB-3-1 cytotox inconclusive and HT1080 IDH1KD tx inconclusive.
For O=C1NC2=C(C(=O)c3ccccc32)C(c2ccccc2)N1 (centres undefined) the results were ATXN viability inactive, HT1080-NT tox inactive, ATXN2 expr inh inactive, KB-V1 cytotox inconclusive, KB-3-1 cytotox inactive and HT1080 IDH1KD tx inactive.
